Unmarked numbers belong to inactive results. Results filed as inconclusive are left out. Active and inactive are the calls of the source. Unless noted, calls follow the shape of the dose curve; as a rule, active = well fitted curve in the direction sought with a large enough effect in the repeat runs; inconclusive = weak or mixed curves; inactive = no such curve, though single readings can be large; an effect the other way counts as inactive or inconclusive.

Test [1] in a line: qHTS assay to identify small molecule antagonists of the estrogen receptor beta (ER-beta) signaling pathway - cell viability counter screen (AID 1259382).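 Also: HEK293T cells carrying ER-beta-UAS-bla reporter stimulated with estradiol; series mostly up to about 92 µM; nearly all actives have a fitted effect of over 55% in size.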 In short, it runs like this:
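HEK293T ER-beta-UAS-bla, 2% charcoal-stripped FBS; compounds + 1nM E2 16 hr 37C; CellTiter-Glo luminescence, 30 min RT.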
In general terms: In qHTS, concentration-response curves come from the screen itself.

Test [2] can be described thus: qHTS assay to identify small molecule agonists or antagonists of the thyroid stimulating hormone receptor (TSHR) signaling pathway - wild type cell line counter screen (AID 1259384; calls by dose curve). In a few lines:
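Wild-type HEK293 cells were plated 18 h at 37 C/5% CO2, pin-dosed with compound plus Ro20-1724 medium, held 30 min at room temperature, then given cAMP-d2 and anti-cAMP-cryptate; fluorescence was read after 1 h. Fifteen concentrations, triplicate.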

Test [3] concerns the target Thyrotropin receptor (Homo sapiens) (UniProt P16473). Nature of the test: qHTS assay to identify small molecule antagonists of the thyroid stimulating hormone receptor (TSHR) signaling pathway (AID 1259385; calls by dose curve; also: nearly all actives have a fitted effect of over 20% in size). In short, it runs like this: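 TSHR-HEK293 cells were plated and held 18 h at 37C/5% CO2, then given compound plus Ro20-1724 and stimulated with TSH at 1.5 ng/mL final. After 30 min at room temperature, cAMP was detected with cAMP-d2/anti-cAMP-cryptate (1 h) by fluorescence.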

Test [4] is described as follows: qHTS assay to identify small molecule agonists of the estrogen receptor alpha (ER-alpha) signaling pathway in the presence of an antagonist - cell viability counter screen (AID 1259386).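 Also: series mostly up to about 92 µM; cells exposed to compounds for 22 h at 37 °C before the viability read; nearly all actives have a fitted effect of over 30% in size.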 In a few lines: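 Steps: 5-day stripped-FBS culture; seed and incubate 24hr; add ICI-182,780 (10.0nM final); pin 15-point compound titration; incubate 22hr at 37C; add CellTiter-Fluor at 21hr; read fluorescence.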

Test [5] addresses Progesterone receptor (Homo sapiens) (UniProt P06401). Nature of the test: qHTS assay to identify small molecule agonists of the progesterone receptor (PR) signaling pathway (AID 1346784; calls by dose curve; also: nearly all actives have a fitted effect of over 30% in size). In a few lines: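 Compounds were tested for PR agonism in HEK 293T cells bearing a beta-lactamase gene under UAS control. Treatment lasted 16 hr at 37C; signal came from fluorescence of a FRET substrate.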

Test [6] has the same target. Nature of the test: qHTS assay to identify small molecule antagonists of the progesterone receptor (PR) signaling pathway (AID 1346795; active = well fitted inhibition curve with a large enough effect in the signal ratio in the repeat runs, not every such curve was filed as active; the % refers to the signal ratio). In short, it runs like this: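 In HEK293T cells bearing the PR-UAS-bla reporter, compound effects on promegestone-driven (1 nM) beta-lactamase expression are assessed after 16 hr using a fluorescent FRET substrate incubated 2 hr at room temperature.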

Test [7] in a line: qHTS assay to identify small molecule antagonists of the progesterone receptor (PR) signaling pathway - cell viability counter screen (AID 1346798). Also: series mostly up to about 92 µM; nearly all actives have a fitted effect of over 50% in size. In short, it runs like this: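 Following a 4 hr attachment, PR-UAS-bla HEK293T cells in charcoal-stripped FBS medium were exposed to compounds with R5020 for 16 hr; CellTiter-Glo was added and luminescence read after 30 min at room temperature.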

The nature of test [8]: qHTS assay to identify small molecule agonists of the progesterone receptor (PR) signaling pathway - cell viability counter screen (AID 1346799; calls by dose curve; also: nearly all actives have a fitted effect of over 45% in size). In short, it runs like this:
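Here, 3,000 PR-UAS-bla HEK293T cells per well were treated with compounds for 16 hr after a 6 hr preincubation at 37C and 5% CO2; cell viability is the CellTiter-Glo luminescence signal.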

A short description of test [9]: qHTS assay to identify small molecule antagonists of the TGF-beta/Smad signaling pathway - cell viability counter screen (AID 1346824). Also: nearly all actives have a fitted effect of over 50% in size. In a few lines:
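SBE-bla HEK 293T cells were plated overnight at 37 C, then given compounds in DMSO plus TGF-beta1 (added as 0.25 ng/mL solution) for 5 hr. After the bla read, CellTiter-Glo was added to the same wells and luminescence read after 30 min at room temperature.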

A short description of test [10]: qHTS assay to identify small molecule agonists of the TGF-beta/Smad signaling pathway (AID 1346859; active = well fitted activation curve with a large enough effect in the signal ratio in the repeat runs, not every such curve was filed as active; the % refers to the signal ratio; also: series mostly up to about 77 µM). In short, it runs like this: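 Each well held 4,000 SBE-bla HEK 293T cells incubated overnight before compound addition; 5 hr later the cleavable FRET substrate went on for 2 hr at room temperature, and fluorescence was read at two emissions.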
The nature of test [11]: Human pregnane X receptor (PXR) small molecule agonists, qHTS cell viability counter screen (AID 1346977). Also: nearly all actives have a fitted effect of over 50% in size. In short, it runs like this: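 Tox21 qHTS format; PXR-Luc HepG2, 2,000/well, charcoal-stripped FBS 5%. Cpd exposure 24hr. Read: CellTiter-Fluor fluorescence, multiplexed with luciferase.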
A short description of test [12]: Caspase-3/7 induction in HepG2 cells by small molecules, qHTS assay (AID 1346978). Also: nearly all actives have a fitted effect of over 15% in size. In a few lines:
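Wild-type HepG2 cells (2,000/well) were settled 5 h at 37 C, 5% CO2, then exposed to compounds in DMSO for 17 h. Caspase-3/7 activity was read by luminescence 30 min after adding Caspase-Glo 3/7 reagent at room temperature.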

Test [13] is described as follows: Caspase-3/7 induction in CHO-K1 cells by small molecules, qHTS cell viability counter screen (AID 1346979). Also: nearly all actives have a fitted effect of over 35% in size. In a few lines: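 CellTiter-Fluor viability check, qHTS format: wild-type CHO-K1, 16hr compound treatment, 1hr reagent incubation, fluorescence read.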
A short description of test [14]: Caspase-3/7 induction in CHO-K1 cells by small molecules, qHTS assay (AID 1346980). Also: nearly all actives have a fitted effect of over 15% in size. In short, it runs like this: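 Wild-type cells were seeded at 1,500 per well and settled 5 hr at 37 C, 5% CO2, then exposed to DMSO-dissolved compounds for 17 hr. Caspase-Glo 3/7 reagent was added, and luminescence was read after 30min at room temperature.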
The target in test [15] is Nuclear receptor subfamily 1 group I member 2 (Homo sapiens) (UniProt O75469). Nature of the test: Human pregnane X receptor (PXR) small molecule agonists, qHTS assay (AID 1346982). Also: nearly all actives have a fitted effect of over 35% in size. Also: potency is read from the fitted curve at half-maximal effect. In a few lines: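 After plating in 5% charcoal-stripped FBS and a 5 hr rest, PXR-Luc HepG2 cells received compounds in DMSO. Following 24 hr at 37 C, ONE-Glo was added and light output read.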
Nuclear receptor subfamily 1 group I member 2 (Homo sapiens), sequence (O75469 whole entry, looked up): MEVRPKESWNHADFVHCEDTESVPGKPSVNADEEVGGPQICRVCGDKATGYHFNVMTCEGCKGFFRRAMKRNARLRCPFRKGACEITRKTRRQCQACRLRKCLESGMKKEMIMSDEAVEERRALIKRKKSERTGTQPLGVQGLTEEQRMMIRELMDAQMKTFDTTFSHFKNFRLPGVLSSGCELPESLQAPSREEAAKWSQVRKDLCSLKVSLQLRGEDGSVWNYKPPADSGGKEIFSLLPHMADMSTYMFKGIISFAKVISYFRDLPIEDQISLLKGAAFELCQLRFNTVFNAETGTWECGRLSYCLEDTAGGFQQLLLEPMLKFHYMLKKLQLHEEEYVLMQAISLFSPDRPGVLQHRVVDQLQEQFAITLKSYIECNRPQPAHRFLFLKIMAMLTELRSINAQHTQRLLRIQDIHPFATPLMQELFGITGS

The target in test [16] is Thyrotropin-releasing hormone receptor (Homo sapiens) (UniProt P34981). Nature of the test: qHTS assay to identify small molecule antagonists of the thyrotropin-releasing hormone receptor (TRHR) signaling pathway (AID 1346877; active = well fitted inhibition curve with a large enough effect in the repeat runs, not every such curve was filed as active; also: series mostly up to about 51 µM). In short, it runs like this:
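Human TRHR in HEK293 cells; inhibition of the intracellular calcium rise triggered by 1 nM TRH was followed by fluorescence over 3 min. Compounds were run at 15 concentrations, three replicates each.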

Test [17] shares this target. Nature of the test: qHTS assay to identify small molecule agonists of the thyrotropin-releasing hormone receptor (TRHR) signaling pathway (AID 1346891; calls by dose curve; also: series mostly up to about 58 µM). In a few lines:
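Screening of agonists relied on calcium signalling in HEK293 cells expressing human TRHR: dye loading 2 h at 37 °C preceded compound addition and a 3-min fluorescence time course.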

The nature of test [18]: Caspase-3/7 induction in HepG2 cells by small molecules, qHTS cell viability counter screen (AID 1346981). Also: series mostly up to about 92 µM; nearly all actives have a fitted effect of over 30% in size. In a few lines:
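The parent HepG2 line is plated at 2,000 cells per well and rested 5 hr before compound pinning from DMSO stocks. Following a 16-hr treatment at 37 C, a fluorogenic live-cell substrate (CellTiter-Fluor) reports viability after 1 hr.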

The nature of test [19]: qHTS assay to identify small molecule agonists of the TGF-beta/Smad signaling pathway - cell viability counter screen (AID 1346829). Also: top concentration of the series differs between compounds; nearly all actives have a fitted effect of over 45% in size. In short, it runs like this: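 Tox21 qHTS format: SBE-bla HEK 293T cells treated with DMSO-dissolved compounds for 5 hr; CellTiter-Glo luminescence after 30 min at room temperature.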
% is scaled to controls: 0 for no effect and ±100 for the full control effect.

Thyrotropin-releasing hormone receptor (Homo sapiens), sequence (P34981 whole entry, looked up): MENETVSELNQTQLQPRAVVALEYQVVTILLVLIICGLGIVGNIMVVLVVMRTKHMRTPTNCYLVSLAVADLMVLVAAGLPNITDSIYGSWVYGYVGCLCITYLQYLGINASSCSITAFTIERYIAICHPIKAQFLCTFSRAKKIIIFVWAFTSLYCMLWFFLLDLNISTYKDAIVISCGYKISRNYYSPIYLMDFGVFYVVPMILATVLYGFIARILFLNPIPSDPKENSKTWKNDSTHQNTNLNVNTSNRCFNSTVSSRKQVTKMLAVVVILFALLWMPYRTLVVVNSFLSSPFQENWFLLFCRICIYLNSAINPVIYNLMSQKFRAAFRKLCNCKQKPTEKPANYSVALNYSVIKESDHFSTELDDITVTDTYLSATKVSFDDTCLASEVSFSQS
Progesterone receptor (Homo sapiens), sequence (P06401 whole entry, looked up): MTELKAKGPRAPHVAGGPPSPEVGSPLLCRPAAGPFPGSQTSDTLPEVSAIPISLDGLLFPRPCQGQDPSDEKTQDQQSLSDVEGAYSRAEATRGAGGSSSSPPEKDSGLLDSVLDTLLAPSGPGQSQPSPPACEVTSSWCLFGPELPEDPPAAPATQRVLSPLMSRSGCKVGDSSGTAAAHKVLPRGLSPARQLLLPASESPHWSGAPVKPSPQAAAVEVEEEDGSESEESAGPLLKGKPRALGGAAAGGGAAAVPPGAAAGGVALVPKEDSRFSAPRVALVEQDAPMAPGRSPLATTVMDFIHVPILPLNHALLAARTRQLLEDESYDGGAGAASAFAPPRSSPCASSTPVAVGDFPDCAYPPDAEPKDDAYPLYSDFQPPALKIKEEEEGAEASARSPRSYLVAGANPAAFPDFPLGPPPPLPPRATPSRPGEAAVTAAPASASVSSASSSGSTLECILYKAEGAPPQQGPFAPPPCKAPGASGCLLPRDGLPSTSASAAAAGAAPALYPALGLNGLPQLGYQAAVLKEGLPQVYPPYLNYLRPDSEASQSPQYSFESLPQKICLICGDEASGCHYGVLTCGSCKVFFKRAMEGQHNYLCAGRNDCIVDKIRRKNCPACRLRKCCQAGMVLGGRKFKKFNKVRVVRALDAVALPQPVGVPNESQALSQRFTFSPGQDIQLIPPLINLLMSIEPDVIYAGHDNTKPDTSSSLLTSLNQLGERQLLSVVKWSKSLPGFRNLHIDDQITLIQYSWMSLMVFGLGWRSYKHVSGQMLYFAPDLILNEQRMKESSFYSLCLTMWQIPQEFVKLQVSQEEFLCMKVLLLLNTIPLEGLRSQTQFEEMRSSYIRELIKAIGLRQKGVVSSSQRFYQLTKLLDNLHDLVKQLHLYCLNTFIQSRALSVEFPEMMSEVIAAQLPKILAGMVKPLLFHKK
Thyrotropin receptor (Homo sapiens), sequence (P16473 whole entry, looked up): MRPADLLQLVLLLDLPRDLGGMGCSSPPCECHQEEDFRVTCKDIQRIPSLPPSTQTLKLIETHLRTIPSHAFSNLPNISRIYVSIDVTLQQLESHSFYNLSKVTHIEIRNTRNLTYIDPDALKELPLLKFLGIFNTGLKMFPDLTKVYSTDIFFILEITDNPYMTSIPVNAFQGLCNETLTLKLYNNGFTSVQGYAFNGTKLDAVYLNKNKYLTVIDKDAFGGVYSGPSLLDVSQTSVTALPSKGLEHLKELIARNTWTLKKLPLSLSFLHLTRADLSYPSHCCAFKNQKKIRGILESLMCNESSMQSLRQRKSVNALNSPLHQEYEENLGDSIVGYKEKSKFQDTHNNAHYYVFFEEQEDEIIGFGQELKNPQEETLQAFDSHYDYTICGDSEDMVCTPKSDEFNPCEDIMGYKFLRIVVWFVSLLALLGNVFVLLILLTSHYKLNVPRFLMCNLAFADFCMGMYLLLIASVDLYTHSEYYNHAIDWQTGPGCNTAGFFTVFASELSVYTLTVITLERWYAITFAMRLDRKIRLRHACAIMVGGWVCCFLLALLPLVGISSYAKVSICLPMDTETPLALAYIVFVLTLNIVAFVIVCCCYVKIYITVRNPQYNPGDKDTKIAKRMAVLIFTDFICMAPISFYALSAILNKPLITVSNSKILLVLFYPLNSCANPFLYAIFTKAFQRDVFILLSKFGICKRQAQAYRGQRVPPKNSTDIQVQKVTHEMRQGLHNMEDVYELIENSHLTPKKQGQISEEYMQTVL

For the compound `CCCCC(C)C(=O)O` (stereo not given), the outcome in test [1], in test [2], in test [3], in test [9], in test [10] and in test [12] was inactive. The call in test [14] was inactive. Moreover, the Potency entry in test [4], in test [5], in [6], in test [7], in [8] and in [11] was “inactive” each time. The Potency result in test [13] and in test [15] was “inactive” in each case.

In the case of `NS(=O)(=O)c1cc2c(cc1Cl)NC(C(Cl)Cl)NS2(=O)=O` (stereo not given), the compound was called inactive in [1], in test [2], in test [3], in test [9], in [10] and in [16]. For the same compound, the outcome in [17] and in test [14] was inactive. Also, the Potency entry in [4], in test [5], in [6], in [7], in [8] and in test [13] was “inactive” in each case. Besides, the Potency entry in [18] and in test [15] was “inactive” each time.

Turning to `NS(=O)(=O)c1cc2c(cc1Cl)NC(CC1CCCC1)NS2(=O)=O` (stereo not given), the compound was classed as inactive in [1], in test [2], in [3], in test [9], in test [19] and in test [10]. In addition, the result in [16], in [17], in [12] and in [14] was inactive. The Potency entry in [4], in test [5], in test [7], in test [8], in [11] and in test [13] was “inactive” each time. In addition, the Potency entry in test [18] and in test [15] was “inactive” throughout.

`CCNC(=O)/C=C/c1cccc(Br)c1`: the compound was classed as inactive in [1], in [2], in test [3], in [9], in [19] and in test [10]. The outcome in test [16], in test [17], in test [12] and in [14] was inactive. The Potency entry in test [4], in test [5], in test [6], in test [7], in test [8] and in [13] was “inactive” each time. Besides, the Potency entry in [18] is “inactive”. Besides, the Potency in [15] was 26.6 µM (active).

In the case of `CCCCCCCCCCCCCCCCI`, the activity change, negative = cytotoxicity in [1] was -0.0745% [at 19 µM]; in [4] it was -3.61% [at 19 µM]; in test [7] it was 17.5% [at 18.9 µM]; in [8], -9.05% [at 19 µM]; in [11], 1.52% [at 19 µM]; in [13], 4.85% [at 19 µM]. Further, in test [18], the activity change, negative = cytotoxicity is 7.09% [at 19 µM]. Moreover, the cAMP activity change in [2] is 5% [at 18.9 µM]. For the same compound, the activity change, negative = inhibition in test [3] is -4.61% [at 19 µM]; in test [6], -3.13% [at 18.9 µM]. Besides, the activation in test [5] is 0.0661% [at 19 µM]; in test [10] it was 1.65% [at 15.8 µM]; in test [15], 0.718% [at 19 µM]. The viability change, negative = cytotoxic in test [9] was -2.44% [at 15.8 µM]. The caspase activation in [12] is 0.99% [at 19 µM]. Besides, in test [14], the caspase-3/7 activation is -0.405% [at 19 µM].

With `COc1cc2c3cc1Oc1cc(ccc1O)C[C@@H]1c4c(cc(OC)c(O)c4Oc4ccc(cc4)C[C@@H]3N(C)CC2)CC[N+]1(C)C`, the outcome in [1], in test [2], in test [3], in test [9], in test [19] and in test [10] was inactive. Also, the compound was called inactive in test [12] and in test [14]. The Potency entry in test [4], in test [5], in [6], in [7], in test [8] and in test [13] was “inactive” throughout. The Potency result in test [18] and in test [15] was “inactive” each time.

Regarding `CC(C)c1ccccc1O`, the compound was classed as inactive in [1], in [2], in test [3], in test [9], in test [19] and in test [10]. The call in [12] was inactive. The Potency result in test [4], in [5], in test [6], in [8], in test [11] and in [13] was “inactive” in each case. Also, the Potency result in test [18] and in [15] was “inactive” each time.

Regarding `COc1cc(C=O)ccc1OC(=O)C(C)C`, the call in [1], in [2], in test [3], in test [9], in [10] and in [16] was inactive. Moreover, the result in test [17] and in [14] was inactive. For the same compound, the Potency entry in test [4], in [5], in test [6], in [7], in [8] and in [11] was “inactive” throughout. The Potency result in [13] and in test [18] was “inactive” each time.

For the origin of these results see PubChem BioAssay (Tox21).
